# Reference: the supplement of paper PMC8728848
# This is one part of a sample in which the strongest signals are shown more often than they occur.
# B1: LBL-152 (Laetiporus bicolor), B0D650 (protein)
# chain: MSNEYNPPLGIAFRLCGLASDRVLFSRVSPSPEVFHHPKSEVYPDQWFVAIPGSGQNAGCYAIKSKNTGKVLFSRMSPDPRVGHIDGDGKYPDNWFKFEAGSGKYAGYFRLRAVASDTVLVSRTSTGTDTQVINYPATSAKYDDQYFTILFDHHHHHH
# Legend:
# Assay in all cases: glycan array binding signal (z-score within array); higher = stronger binding
# Settings in all cases: glycan notation: IUPAC condensed, linker removed
# [1] = biological target: Gal(b1-4)GlcNAc(b1-3)Gal(b1-4)GlcNAc(b1-3)Gal(b1-4)GlcNAc(b1-3)Gal(b1-4)GlcNAc(b1-2)Man(a1-3)[Gal(b1-4)GlcNAc(b1-3)Gal(b1-4)GlcNAc(b1-3)Gal(b1-4)GlcNAc(b1-3)Gal(b1-4)GlcNAc(b1-2)Man(a1-6)]Man(b1-4)GlcNAc(b1-4)GlcNAc
# Method in brief: (§1)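 Negative Z-scores can be read as non-binding. The Z-score is calculated within each array and then averaged across arrays of one protein sequence at different concentrations or buffers and across linkers. Arrays, 3228 in all, were curated from the Consortium for Functional Glycomics database and kept only where the protein sequence was available.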
# [2] = biological target: Gal(b1-4)GlcNAc(b1-3)Gal(b1-4)GlcNAc(b1-3)Gal(b1-4)GlcNAc(b1-3)Gal(b1-4)GlcNAc(b1-2)Man(a1-3)[Gal(b1-4)GlcNAc(b1-3)Gal(b1-4)GlcNAc(b1-3)Gal(b1-4)GlcNAc(b1-3)Gal(b1-4)GlcNAc(b1-2)Man(a1-6)]Man(b1-4)GlcNAc(b1-4)[Fuc(a1-6)]GlcNAc
# Method in brief: as §1
# [3] = biological target: Gal(b1-4)GlcNAc(b1-3)Gal(b1-4)GlcNAc(b1-3)Gal(b1-4)GlcNAc(b1-3)Gal(b1-4)GlcNAc(b1-2)[Gal(b1-4)GlcNAc(b1-3)Gal(b1-4)GlcNAc(b1-3)Gal(b1-4)GlcNAc(b1-3)Gal(b1-4)GlcNAc(b1-6)]Man(a1-6)[Gal(b1-4)GlcNAc(b1-3)Gal(b1-4)GlcNAc(b1-3)Gal(b1-4)GlcNAc(b1-3)Gal(b1-4)GlcNAc(b1-2)Man(a1-3)]Man(b1-4)GlcNAc(b1-4)[Fuc(a1-6)]GlcNAc
# Method in brief: as §1
# [4] = biological target: Gal(b1-4)GlcNAc(b1-3)Gal(b1-4)GlcNAc(b1-3)Gal(b1-4)GlcNAc(b1-3)Gal(b1-4)GlcNAc(b1-3)Gal(b1-4)GlcNAc(b1-2)Man(a1-3)[Gal(b1-4)GlcNAc(b1-3)Gal(b1-4)GlcNAc(b1-3)Gal(b1-4)GlcNAc(b1-3)Gal(b1-4)GlcNAc(b1-3)Gal(b1-4)GlcNAc(b1-2)Man(a1-6)]Man(b1-4)GlcNAc(b1-4)GlcNAc
# Method in brief: as §1
# [5] = biological target: Gal(b1-4)GlcNAc(b1-3)Gal(b1-4)GlcNAc(b1-3)Gal(b1-4)GlcNAc(b1-3)Gal(b1-4)GlcNAc(b1-3)Gal(b1-4)GlcNAc(b1-2)Man(a1-3)[Gal(b1-4)GlcNAc(b1-3)Gal(b1-4)GlcNAc(b1-3)Gal(b1-4)GlcNAc(b1-3)Gal(b1-4)GlcNAc(b1-3)Gal(b1-4)GlcNAc(b1-2)Man(a1-6)]Man(b1-4)GlcNAc(b1-4)[Fuc(a1-6)]GlcNAc
# Method in brief: as §1
# [6] = biological target: Gal(b1-4)GlcNAc(b1-3)Gal(b1-4)GlcNAc(b1-3)Gal(b1-4)GlcNAc(b1-3)Gal(b1-4)GlcNAc(b1-3)Gal(b1-4)GlcNAc(b1-2)[Gal(b1-4)GlcNAc(b1-3)Gal(b1-4)GlcNAc(b1-3)Gal(b1-4)GlcNAc(b1-3)Gal(b1-4)GlcNAc(b1-3)Gal(b1-4)GlcNAc(b1-6)]Man(a1-6)[Gal(b1-4)GlcNAc(b1-3)Gal(b1-4)GlcNAc(b1-3)Gal(b1-4)GlcNAc(b1-3)Gal(b1-4)GlcNAc(b1-3)Gal(b1-4)GlcNAc(b1-2)Man(a1-3)]Man(b1-4)GlcNAc(b1-4)[Fuc(a1-6)]GlcNAc
# Method in brief: as §1
# [7] = biological target: Gal(b1-4)GlcNAc(b1-3)Gal(b1-4)GlcNAc(b1-3)Gal(b1-4)GlcNAc(b1-3)Gal(b1-4)GlcNAc(b1-3)Gal(b1-4)GlcNAc(b1-3)Gal(b1-4)GlcNAc(b1-2)Man(a1-3)[Gal(b1-4)GlcNAc(b1-3)Gal(b1-4)GlcNAc(b1-3)Gal(b1-4)GlcNAc(b1-3)Gal(b1-4)GlcNAc(b1-3)Gal(b1-4)GlcNAc(b1-3)Gal(b1-4)GlcNAc(b1-2)Man(a1-6)]Man(b1-4)GlcNAc(b1-4)GlcNAc
# Method in brief: as §1
# Gal6S(b1-4)GlcNAc = biological target: Gal6S(b1-4)GlcNAc
# Method in brief: as §1
# [8] = biological target: GalNAc(b1-3)Gal(a1-6)Gal(b1-4)Glc
# Method in brief: as §1
# GalNAc3S(b1-4)GlcNAc3S = biological target: GalNAc3S(b1-4)GlcNAc3S
# Method in brief: as §1
# GalNAc4S6S(b1-4)GlcNAc = biological target: GalNAc4S6S(b1-4)GlcNAc
# Method in brief: as §1
# [9] = biological target: GlcNAc(a1-4)Gal(b1-4)GlcNAc(b1-3)Gal(b1-4)[Fuc(a1-3)]GlcNAc(b1-3)Gal(b1-4)[Fuc(a1-3)]GlcNAc
# Method in brief: as §1
# [10] = biological target: GlcNAc(b1-2)Man(a1-3)[GlcNAc(b1-4)][GlcNAc(b1-2)Man(a1-6)]Man(b1-4)GlcNAc(b1-4)GlcNAc
# Method in brief: as §1
# [11] = biological target: GlcNAc(b1-3)Gal(b1-4)GlcNAc(b1-3)Gal(b1-4)GlcNAc(b1-3)Gal(b1-4)GlcNAc(b1-3)Gal(b1-4)GlcNAc(b1-2)Man(a1-3)[GlcNAc(b1-3)Gal(b1-4)GlcNAc(b1-3)Gal(b1-4)GlcNAc(b1-3)Gal(b1-4)GlcNAc(b1-3)Gal(b1-4)GlcNAc(b1-2)Man(a1-6)]Man(b1-4)GlcNAc(b1-4)GlcNAc
# Method in brief: as §1
# [12] = biological target: GlcNAc(b1-3)Gal(b1-4)GlcNAc(b1-3)Gal(b1-4)GlcNAc(b1-3)Gal(b1-4)GlcNAc(b1-3)Gal(b1-4)GlcNAc(b1-2)Man(a1-3)[GlcNAc(b1-3)Gal(b1-4)GlcNAc(b1-3)Gal(b1-4)GlcNAc(b1-3)Gal(b1-4)GlcNAc(b1-3)Gal(b1-4)GlcNAc(b1-2)Man(a1-6)]Man(b1-4)GlcNAc(b1-4)[Fuc(a1-6)]GlcNAc
# Method in brief: as §1
# GlcNAc(b1-3)Man = biological target: GlcNAc(b1-3)Man
# Method in brief: as §1
# [13] = biological target: GlcNAc6S(b1-3)Gal(b1-4)GlcNAc
# Method in brief: as §1
# [14] = biological target: Neu5Ac(a2-3)Gal(b1-3)GalNAc(b1-3)Gal(a1-4)Gal(b1-4)Glc
# Method in brief: as §1
# [15] = biological target: Neu5Ac(a2-3)Gal(b1-3)GalNAc(b1-4)[Neu5Ac(a2-8)Neu5Ac(a2-3)]Gal(b1-4)Glc
# Method in brief: as §1
# [16] = biological target: Neu5Ac(a2-3)Gal(b1-3)[Fuc(a1-4)]GlcNAc(b1-3)Gal(b1-3)[Fuc(a1-4)]GlcNAc
# Method in brief: as §1
# [17] = biological target: Neu5Ac(a2-3)Gal(b1-4)GlcNAc(b1-2)Man
# Method in brief: as §1
# [18] = biological target: Neu5Ac(a2-3)Gal(b1-4)GlcNAc(b1-2)[Neu5Ac(a2-3)Gal(b1-4)GlcNAc(b1-4)]Man(a1-3)[GlcNAc(b1-4)][Neu5Ac(a2-3)Gal(b1-4)GlcNAc(b1-4)Man(a1-6)]Man(b1-4)GlcNAc(b1-4)GlcNAc
# Method in brief: as §1
# [19] = biological target: Neu5Ac(a2-3)Gal(b1-4)GlcNAc(b1-3)Gal(b1-4)GlcNAc(b1-6)[Gal(b1-3)]GalNAc
# Method in brief: as §1
# [20] = biological target: Neu5Ac(a2-3)Gal(b1-4)GlcNAc(b1-6)GalNAc
# Method in brief: as §1
# [21] = biological target: Neu5Ac(a2-3)GalNAc(b1-4)GlcNAc
# Method in brief: as §1
# [22] = biological target: Neu5Ac(a2-3)[GalNAc(b1-4)]Gal(b1-4)GlcNAc(b1-3)GalNAc
# Method in brief: as §1
# [23] = biological target: Neu5Ac(a2-6)Gal(b1-4)GlcNAc(b1-3)Gal(b1-4)GlcNAc(b1-3)Gal(b1-4)GlcNAc(b1-2)Man(a1-3)[Neu5Ac(a2-6)Gal(b1-4)GlcNAc(b1-3)Gal(b1-4)GlcNAc(b1-3)Gal(b1-4)GlcNAc(b1-2)Man(a1-6)]GalNAc
# Method in brief: as §1
# [24] = biological target: Neu5Ac(a2-6)Gal(b1-4)GlcNAc(b1-3)Gal(b1-4)GlcNAc(b1-6)[Gal(b1-3)]GalNAc
# Method in brief: as §1
# [25] = biological target: Neu5Ac(a2-8)Neu5Ac(a2-3)Gal(b1-4)Glc
# Method in brief: as §1
binder,measurement,setting,value
B1,glycan array binding signal (z-score),[1],5.39
same,glycan array binding signal (z-score),[2],8.72
same,glycan array binding signal (z-score),[3],6.24
same,glycan array binding signal (z-score),[4],10.6
same,glycan array binding signal (z-score),[5],9.73
same,glycan array binding signal (z-score),[6],7.26
same,glycan array binding signal (z-score),[7],5.94
same,glycan array binding signal (z-score),Gal6S(b1-4)GlcNAc,-0.151
same,glycan array binding signal (z-score),[8],-0.159
same,glycan array binding signal (z-score),GalNAc3S(b1-4)GlcNAc3S,-0.163
same,glycan array binding signal (z-score),GalNAc4S6S(b1-4)GlcNAc,-0.15
same,glycan array binding signal (z-score),[9],-0.147
same,glycan array binding signal (z-score),[10],-0.153
same,glycan array binding signal (z-score),[11],3.47
same,glycan array binding signal (z-score),[12],4.51
same,glycan array binding signal (z-score),GlcNAc(b1-3)Man,-0.156
same,glycan array binding signal (z-score),[13],-0.157
same,glycan array binding signal (z-score),[14],-0.15
same,glycan array binding signal (z-score),[15],-0.145
same,glycan array binding signal (z-score),[16],-0.147
same,glycan array binding signal (z-score),[17],-0.149
same,glycan array binding signal (z-score),[18],-0.16
same,glycan array binding signal (z-score),[19],-0.162
same,glycan array binding signal (z-score),[20],-0.16
same,glycan array binding signal (z-score),[21],-0.153
same,glycan array binding signal (z-score),[22],-0.151
same,glycan array binding signal (z-score),[23],-0.134
same,glycan array binding signal (z-score),[24],-0.154
same,glycan array binding signal (z-score),[25],-0.157
